Experimental data reported in PubChem BioAssay (EPA / NIEHS).
Values joined by “and” are separate entries in the source; they are usually repeats but may differ in a detail not shown here. Equal entries are not always repeated. Records with an inconclusive call do not appear. The source holds several records for some structures; these can differ, active in one and inactive in another. Active and inactive are the calls of the source. Rule for the calls, unless noted: active = hit-call score of the fitted dose curve at least 0.9, where 1 is the maximum; inconclusive = response in the unintended direction; inactive = score below 0.9.

How the values were obtained:
[1] = biological target: human Peripheral-type Benzodiazepine Receptor (PBR), TSPO (gene 706) (UniProt P30536); test: NVS_MP_hPBR: NovaScreen (NVS) Membrane Protein Assay for human Peripheral-type Benzodiazepine Receptor (PBR) (AID 2283331);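 note: hits reduce radioligand binding relative to DMSO baseline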
Chain of human Peripheral-type Benzodiazepine Receptor (PBR), TSPO (gene 706) (P30536 whole entry, looked up): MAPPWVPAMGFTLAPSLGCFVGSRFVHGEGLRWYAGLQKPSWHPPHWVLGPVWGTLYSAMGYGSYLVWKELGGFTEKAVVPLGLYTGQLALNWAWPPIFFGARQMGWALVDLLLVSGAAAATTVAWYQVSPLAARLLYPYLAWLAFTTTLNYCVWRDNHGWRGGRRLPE
Outline: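 Radioligand displacement on human colonic cell membranes, 1 h incubation; bound radioactivity by filtration and scintillation counting. Primary screen in duplicate at 25 uM single concentration, actives followed up in concentration series; loss of binding versus DMSO.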

[2] = biological target: human Androgen Receptor (AR), AR (gene 367) (UniProt P10275); test: NVS_NR_hAR: NovaScreen (NVS) Nuclear Receptor Binding Assay for human Androgen Receptor (AR) (AID 2283332)
Chain of human Androgen Receptor (AR), AR (gene 367) (P10275 whole entry, looked up): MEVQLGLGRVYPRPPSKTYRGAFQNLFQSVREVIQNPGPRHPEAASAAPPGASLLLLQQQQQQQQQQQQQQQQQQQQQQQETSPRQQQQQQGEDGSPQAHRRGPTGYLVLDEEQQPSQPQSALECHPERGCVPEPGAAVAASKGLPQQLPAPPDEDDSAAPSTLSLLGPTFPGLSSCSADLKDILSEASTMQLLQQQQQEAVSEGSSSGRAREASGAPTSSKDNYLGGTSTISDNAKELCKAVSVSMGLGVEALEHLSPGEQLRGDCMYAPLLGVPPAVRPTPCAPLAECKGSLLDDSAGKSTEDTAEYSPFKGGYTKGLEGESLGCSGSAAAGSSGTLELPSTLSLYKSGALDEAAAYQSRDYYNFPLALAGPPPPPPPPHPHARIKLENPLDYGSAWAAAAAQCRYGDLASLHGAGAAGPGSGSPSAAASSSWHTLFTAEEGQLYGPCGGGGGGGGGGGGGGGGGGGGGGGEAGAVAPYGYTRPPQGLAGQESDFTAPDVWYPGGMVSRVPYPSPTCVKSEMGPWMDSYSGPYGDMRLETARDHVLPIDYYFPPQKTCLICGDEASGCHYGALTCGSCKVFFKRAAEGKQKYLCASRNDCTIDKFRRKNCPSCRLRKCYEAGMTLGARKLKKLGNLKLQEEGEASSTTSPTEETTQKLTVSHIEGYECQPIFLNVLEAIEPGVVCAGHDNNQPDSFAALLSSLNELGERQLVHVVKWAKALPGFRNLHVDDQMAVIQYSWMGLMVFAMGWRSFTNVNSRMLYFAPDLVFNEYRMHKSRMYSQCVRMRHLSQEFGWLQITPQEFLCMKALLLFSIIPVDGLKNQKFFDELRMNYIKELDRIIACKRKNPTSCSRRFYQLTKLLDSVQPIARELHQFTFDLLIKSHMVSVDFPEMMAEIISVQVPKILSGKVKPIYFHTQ
Outline: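 LnCAP cell-free extract; radioligand displacement read by scintillation counting after 20 h. Primary screen single concentration 25 uM in duplicate, actives then run as concentration series; loss-of-signal fitted relative to DMSO baseline.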

[3] = biological target: Voltage-gated inwardly rectifying potassium channel KCNH2 (Homo sapiens) (UniProt Q12809); test: NVS_IC_hKhERGCh: NovaScreen (NVS) Ion Channel Assay for human Potassium Channel ERG (KhERGCh) (AID 2283333)
Outline: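 Cell-free radioligand competition binding on hERG protein extracted from CHO cells, read by filter-based scintillation counting 0.75 h after dosing. Primary screen at 25 uM in duplicate, actives followed in concentration series. Signal loss fitted versus DMSO.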

[4] = biological target: rat Peripheral-type Benzodiazepine Receptor (PBR), Tspo (gene 24230) (UniProt P16257); test: NVS_MP_rPBR: NovaScreen (NVS) Membrane Protein Assay for rat Peripheral-type Benzodiazepine Receptor (PBR) (AID 2283335)
Chain of rat Peripheral-type Benzodiazepine Receptor (PBR), Tspo (gene 24230) (P16257 whole entry, looked up): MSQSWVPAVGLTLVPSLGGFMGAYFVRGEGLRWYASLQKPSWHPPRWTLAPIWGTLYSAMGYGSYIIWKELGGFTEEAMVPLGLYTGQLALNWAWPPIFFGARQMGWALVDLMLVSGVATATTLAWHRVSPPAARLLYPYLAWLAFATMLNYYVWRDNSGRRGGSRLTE
Outline: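 Radioligand displacement, rat kidney membrane prep, 1 h exposure, filter-based scintillation read; DMSO baseline, loss-of-signal scored. Primary screen at 25 uM in duplicate, actives followed up in concentration series.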

[5] = test system: guinea pig Histamine Receptor (H2), gene 100729734; test: NVS_GPCR_gH2: NovaScreen (NVS) G Protein-Coupled Receptor Assay for guinea pig Histamine Receptor (H2) (AID 2283342)
Outline: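 Radioligand displacement on guinea pig striatal membranes, 1 h after dosing, filter-based scintillation counting; loss of signal versus DMSO. Single-point screen at 25 uM in duplicate, then concentration-response up to 50 uM.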

NCBI gene 100848466 = test: NVS_NR_bPR: NovaScreen (NVS) Nuclear Receptor Binding Assay for bovine Progextron Receptor (PR) (AID 2283343);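 for AC50: actives lower bound radioligand signal below DMSO meaning displacement of the label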
Outline: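 Bovine uterine membrane preparation; radioligand displacement read by scintillation counting 18 h after dosing. Primary screen single concentration, 25 uM, in duplicate; actives followed up in concentration series. Signal loss versus DMSO baseline.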

[6] = biological target: human Constitutive Androstane Receptor (CAR), NR1I3 (gene 9970) (UniProt Q14994); test: NVS_NR_hCAR_Antagonist: NovaScreen (NVS) Nuclear Receptor Binding Assay for human Constitutive Androstane Receptor Antagonism (CAR) (AID 2283344)
Chain of human Constitutive Androstane Receptor (CAR), NR1I3 (gene 9970) (Q14994 whole entry, looked up): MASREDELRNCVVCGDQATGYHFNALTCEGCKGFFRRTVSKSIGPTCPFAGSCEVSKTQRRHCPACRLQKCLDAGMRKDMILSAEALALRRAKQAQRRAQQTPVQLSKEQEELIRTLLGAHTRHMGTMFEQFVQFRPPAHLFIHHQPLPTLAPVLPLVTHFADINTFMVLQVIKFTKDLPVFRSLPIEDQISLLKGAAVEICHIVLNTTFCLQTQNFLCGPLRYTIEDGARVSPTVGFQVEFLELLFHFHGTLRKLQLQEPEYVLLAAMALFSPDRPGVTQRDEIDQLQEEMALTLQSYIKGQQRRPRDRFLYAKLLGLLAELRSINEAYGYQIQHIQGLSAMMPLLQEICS
Outline: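 Cell-free TR-FRET binding read 1 h after dosing, antagonist mode; loss of signal versus DMSO baseline. Primary screen in duplicate at a single 25 uM; actives retested in concentration series.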

[7] = biological target: chimpanzee Androgen Receptor (AR), AR (gene 747460) (UniProt O97775); test: NVS_NR_cAR: NovaScreen (NVS) Nuclear Receptor Binding Assay for chimpanzee Androgen Receptor (AR) (AID 2283346);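 note: radioligand displacement from AR measured by scintillation counting in a cell-free assay; a loss of bound radioligand signal versus DMSO counts as binding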
Chain of chimpanzee Androgen Receptor (AR), AR (gene 747460) (O97775 whole entry, looked up): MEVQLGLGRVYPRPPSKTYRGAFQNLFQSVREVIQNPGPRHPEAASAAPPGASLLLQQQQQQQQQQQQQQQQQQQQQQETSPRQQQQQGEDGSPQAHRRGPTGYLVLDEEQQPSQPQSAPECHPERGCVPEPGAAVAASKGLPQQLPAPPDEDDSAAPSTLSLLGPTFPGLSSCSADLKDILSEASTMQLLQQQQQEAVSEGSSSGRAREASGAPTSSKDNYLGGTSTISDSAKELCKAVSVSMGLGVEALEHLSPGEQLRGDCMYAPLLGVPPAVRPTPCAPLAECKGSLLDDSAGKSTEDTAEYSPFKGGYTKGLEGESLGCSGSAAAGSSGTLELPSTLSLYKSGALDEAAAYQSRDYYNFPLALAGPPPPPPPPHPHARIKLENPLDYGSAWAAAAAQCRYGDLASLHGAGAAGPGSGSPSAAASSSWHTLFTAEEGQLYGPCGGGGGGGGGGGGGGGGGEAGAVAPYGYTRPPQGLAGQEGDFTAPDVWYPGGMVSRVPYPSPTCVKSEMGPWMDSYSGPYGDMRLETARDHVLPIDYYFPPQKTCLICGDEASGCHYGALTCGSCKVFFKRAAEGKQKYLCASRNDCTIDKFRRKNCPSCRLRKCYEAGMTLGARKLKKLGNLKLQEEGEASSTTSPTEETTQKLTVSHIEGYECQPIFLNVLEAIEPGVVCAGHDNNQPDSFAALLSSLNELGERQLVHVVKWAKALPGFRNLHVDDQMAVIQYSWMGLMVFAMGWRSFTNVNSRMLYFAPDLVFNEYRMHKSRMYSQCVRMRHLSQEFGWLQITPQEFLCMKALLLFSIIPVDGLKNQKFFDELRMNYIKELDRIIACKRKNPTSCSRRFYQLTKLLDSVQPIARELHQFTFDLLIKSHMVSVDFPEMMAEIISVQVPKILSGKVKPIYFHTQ
Outline: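 Radioligand binding to chimpanzee AR expressed in Sf9/Sf21 cells, cell-free, measured 72 h after dosing by lysate-based scintillation counting. Loss of signal vs DMSO; initial duplicate screen at 25 uM, actives retested in concentration series.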

[8] = biological target: Estrogen receptor (Homo sapiens) (UniProt P03372); test: OT_ER_ERaERa_1440: Odyssey Thera (OT) 24-hour HEK293T Protein-Complementation Assay for Estrogen Receptor-alpha/-alpha Homodimer (AID 2283349);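 note: hits raise fluorescence above DMSO for agonists and antagonists alike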
Chain of Estrogen receptor (Homo sapiens) (P03372 whole entry, looked up, the tested form may be a part): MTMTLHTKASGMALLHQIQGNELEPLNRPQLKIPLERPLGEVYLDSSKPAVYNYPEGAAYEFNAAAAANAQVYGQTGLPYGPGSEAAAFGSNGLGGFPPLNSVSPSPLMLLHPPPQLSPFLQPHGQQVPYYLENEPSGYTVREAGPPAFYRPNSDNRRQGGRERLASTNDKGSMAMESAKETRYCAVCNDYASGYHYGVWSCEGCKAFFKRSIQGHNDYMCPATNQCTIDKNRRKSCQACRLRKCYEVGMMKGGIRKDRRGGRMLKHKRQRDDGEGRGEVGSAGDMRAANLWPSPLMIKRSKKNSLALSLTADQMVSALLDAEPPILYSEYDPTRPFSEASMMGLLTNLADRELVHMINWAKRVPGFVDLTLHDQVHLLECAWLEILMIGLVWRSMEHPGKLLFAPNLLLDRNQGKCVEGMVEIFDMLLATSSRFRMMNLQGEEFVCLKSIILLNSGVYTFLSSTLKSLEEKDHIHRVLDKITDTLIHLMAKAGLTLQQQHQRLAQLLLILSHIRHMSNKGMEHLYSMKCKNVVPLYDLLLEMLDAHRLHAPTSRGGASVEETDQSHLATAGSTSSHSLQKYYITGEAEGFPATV
Outline: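 HEK293T cells stably expressing the human ER alpha ligand-binding domain (aa 310-547) as a homodimer PCA were dosed for 24 hours. Fluorescence intensity was read by laser scanning cytometry, and gain of signal was fitted relative to DMSO vehicle.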

[9] = biological target: Estrogen receptor (Homo sapiens) (UniProt P03372); test: OT_ER_ERaERa_0480: Odyssey Thera (OT) 8-hour HEK293T Protein-Complementation Assay for Estrogen Receptor-alpha/-alpha Homodimer (AID 2283351);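 note: rise in fluorescence from reassembled reporter fragments on ERα LBD homodimer in nucleus or whole cell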
Outline: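 HEK293T cells stably expressing the human ERα ligand-binding domain (aa 310-547) as a homodimer PCA were dosed with compound for 8 h. Gain of fluorescence intensity versus DMSO vehicle was read by laser scanning cytometry.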

[10] = biological target: Small conductance calcium-activated potassium channel protein 1 (Rattus norvegicus) (UniProt P70606); test: NVS_IC_rKCaCh: NovaScreen (NVS) Ion Channel Assay for rat Potassium Channel, Ca2+ Act., VI (KCaCh) (AID 2283336)
Chain of Small conductance calcium-activated potassium channel protein 1 (Rattus norvegicus) (P70606 whole entry, looked up): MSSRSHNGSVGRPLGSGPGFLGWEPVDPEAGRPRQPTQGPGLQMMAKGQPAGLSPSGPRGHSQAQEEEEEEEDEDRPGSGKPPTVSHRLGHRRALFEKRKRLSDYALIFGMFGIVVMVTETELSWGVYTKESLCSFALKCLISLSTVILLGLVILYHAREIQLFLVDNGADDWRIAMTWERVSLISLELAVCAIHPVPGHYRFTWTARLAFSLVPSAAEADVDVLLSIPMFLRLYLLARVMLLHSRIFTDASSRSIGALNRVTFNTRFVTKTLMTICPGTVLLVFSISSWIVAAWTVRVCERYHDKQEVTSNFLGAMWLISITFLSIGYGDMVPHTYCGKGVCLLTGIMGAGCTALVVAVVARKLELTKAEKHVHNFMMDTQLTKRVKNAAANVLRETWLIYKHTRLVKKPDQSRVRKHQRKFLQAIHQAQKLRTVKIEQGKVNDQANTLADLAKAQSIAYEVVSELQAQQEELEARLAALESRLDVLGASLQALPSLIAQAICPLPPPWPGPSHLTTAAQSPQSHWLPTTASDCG
Outline: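 Radioligand binding to rat forebrain membranes, cell-free, read 1 hour after dosing by filter-based scintillation counting. Compounds first run in duplicate at 25 uM, actives then in concentration series; loss of signal vs DMSO indicates displacement.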

[11] = biological target: Estrogen receptor (Homo sapiens) (UniProt P03372); test: NVS_NR_hER: NovaScreen (NVS) Nuclear Receptor Binding Assay for human Estrogen Receptor (ER) (AID 2283348)
Outline: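 Radioligand competitive displacement binding to estrogen receptor from MCF7 extract, cell-free; 18 h after dosing, scintillation read-out. Primary screen in duplicate at 25 uM; actives followed up in concentration series; loss of signal vs DMSO.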

[12] = biological target: Bile acid receptor (Homo sapiens) (UniProt Q96RI1); test: NVS_NR_hFXR_Agonist: NovaScreen (NVS) Nuclear Receptor Binding Assay for human Farnesoid X Receptor Agonism (FXR) (AID 2283347)
Chain of Bile acid receptor (Homo sapiens) (Q96RI1 whole entry, looked up): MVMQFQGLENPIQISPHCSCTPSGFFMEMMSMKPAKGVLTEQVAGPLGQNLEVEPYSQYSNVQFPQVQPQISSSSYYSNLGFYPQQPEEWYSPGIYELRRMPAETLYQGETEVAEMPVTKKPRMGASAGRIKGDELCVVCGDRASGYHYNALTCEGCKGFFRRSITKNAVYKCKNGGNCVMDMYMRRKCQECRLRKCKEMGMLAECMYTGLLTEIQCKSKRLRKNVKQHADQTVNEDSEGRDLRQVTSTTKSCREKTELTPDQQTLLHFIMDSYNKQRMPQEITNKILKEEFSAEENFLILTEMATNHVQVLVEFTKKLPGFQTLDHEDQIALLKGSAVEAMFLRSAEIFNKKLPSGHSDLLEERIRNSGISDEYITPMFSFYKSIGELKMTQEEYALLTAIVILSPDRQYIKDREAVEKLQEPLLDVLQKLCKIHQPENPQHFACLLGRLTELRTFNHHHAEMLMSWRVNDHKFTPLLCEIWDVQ
Outline: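 Cell-free TR-FRET binding assay with extracted human FXR protein, agonist format, read 1 h after dosing. Primary screen at 25 uM single concentration in duplicate, actives retested in concentration series; gain of signal versus DMSO.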

[13] = biological target: Bile acid receptor (Homo sapiens) (UniProt Q96RI1); test: NVS_NR_hFXR_Antagonist: NovaScreen (NVS) Nuclear Receptor Binding Assay for human Farnesoid X Receptor Antagonism (FXR) (AID 2283350)
Outline: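 Cell-free TR-FRET ligand-binding read-out on human FXR (NR1H4) in antagonist mode, measured 1 h after dosing. Primary screen in duplicate at 25 uM, actives retested in concentration series; signal loss scored versus DMSO.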

[14] = biological target: bovine Estrogen Receptor (ER), ESR1 (gene 407238) (UniProt P49884); test: NVS_NR_bER: NovaScreen (NVS) Nuclear Receptor Binding Assay for bovine Estrogen Receptor (ER) (AID 2283345);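 note: actives lower the bound radioligand count which means they displace the ER ligand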
Chain of bovine Estrogen Receptor (ER), ESR1 (gene 407238) (P49884 whole entry, looked up): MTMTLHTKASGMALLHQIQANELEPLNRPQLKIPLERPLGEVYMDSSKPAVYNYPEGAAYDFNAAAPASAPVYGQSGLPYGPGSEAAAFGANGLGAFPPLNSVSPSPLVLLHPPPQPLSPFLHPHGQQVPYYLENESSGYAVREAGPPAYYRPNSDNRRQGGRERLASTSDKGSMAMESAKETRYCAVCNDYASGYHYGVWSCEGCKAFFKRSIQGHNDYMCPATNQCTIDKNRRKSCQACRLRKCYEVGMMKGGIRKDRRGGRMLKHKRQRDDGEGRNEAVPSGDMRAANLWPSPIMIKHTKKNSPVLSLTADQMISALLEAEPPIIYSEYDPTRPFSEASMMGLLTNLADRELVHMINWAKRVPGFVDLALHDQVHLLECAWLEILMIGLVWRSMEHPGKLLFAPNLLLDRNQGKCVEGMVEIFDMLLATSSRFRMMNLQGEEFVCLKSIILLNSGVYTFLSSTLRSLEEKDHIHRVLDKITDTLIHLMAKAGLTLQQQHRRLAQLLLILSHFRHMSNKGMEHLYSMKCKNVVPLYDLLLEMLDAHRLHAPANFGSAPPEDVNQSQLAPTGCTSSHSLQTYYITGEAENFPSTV
Outline: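 Scintillation counting of displaced radioligand gave the readout; bovine uterine membrane extract supplied the receptor. Measured 18 h post-dose, normalized to DMSO baseline. Single 25 uM duplicate screen preceded concentration-response follow-up.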

[15] = biological target: Glutamate receptor ionotropic, kainate 1 (Rattus norvegicus) (UniProt P22756); test: NVS_IC_rKAR: NovaScreen (NVS) Ion Channel Assay for rat Kainic Acid Receptors (KAR) (AID 2283334; active = hit-call score of the fitted dose curve at least 0.9, where 1 is the maximum; inactive = score below 0.9)
Outline: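 Radioligand displacement binding using rat forebrain membranes, 1 h incubation, filter-based scintillation counting. Screened in duplicate at 25 uM, with actives retested in concentration-response up to 50 uM; fitted against DMSO.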

[16] = NVS_IC_rCaBTZCHL: NovaScreen (NVS) Ion Channel Assay for Calcium Channel, Type L, Benzothiazepine Site (CaBTZCHL) (AID 2283337)
Outline: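 Radioligand binding to the benzothiazepine site of L-type Ca channels in rat cortical membranes (cell-free), 1.5 h after dosing; filter-based scintillation counting. Loss of signal relative to DMSO baseline; primary single-concentration screen at 25 uM, actives then run in concentration series.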

[17] = biological target: rat Glutamate, MK-801 Agonist Site (GluNMDA_MK801), Grin1 (gene 24408) (UniProt P35439); test: NVS_LGIC_rGluNMDA_MK801_Agonist: NovaScreen (NVS) Ligand-Gated Ion Channel Assay for rat Glutamate, MK-801 Agonist Site (GluNMDA_MK801) (AID 2283340)
Outline: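 Radioligand binding at MK-801 site in rat forebrain membranes, 1.5 h incubation, filter-based scintillation counting. Initially 25 uM in duplicate; actives then run in concentration-response up to 50 uM, fitted for gain of signal versus DMSO.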

[18] = biological target: rat Glycine Receptor, Strychnine-sensitive (GlyRStrySens), Glra1 (gene 25674) (UniProt P07727); test: NVS_LGIC_rGlyRStrySens: NovaScreen (NVS) Ligand-Gated Ion Channel Assay for rat Glycine Receptor, Strychnine-sensitive (GlyRStrySens) (AID 2283341)
Outline: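 Radioligand displacement on rat spinal cord membranes, 1 hr, filter scintillation read-out. Single-concentration duplicate screen at 25 uM; chemicals meeting threshold (e.g., 30% inhibition) rerun in concentration-response up to 50 uM. Loss of binding fitted versus DMSO.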

Structure (SMILES): CCCC1COC(Cn2cncn2)(c2ccc(Cl)cc2Cl)O1 (stereo unspecified)
- AC50 [1]: 17.3 µM (active)
- AC50 [2]: 18.1 µM (active)
- outcome [3]: inactive
- AC50 [4]: 12.3 µM (active)
- outcome [5]: inactive
- AC50 (NCBI gene 100848466): 17.9 µM (active)
- AC50 [6]: 11.8 µM (active) and 25 µM (active)
- AC50 [7]: 9.99 µM (active)
- outcome [8]: inactive
- outcome [9]: inactive

Structure (SMILES): CON(C)C(=O)Nc1ccc(Cl)c(Cl)c1
- AC50 [1]: 11.9 µM (active) [middle of 4 runs]
- AC50 [4]: 4.62 µM (active) [middle of 4 runs]
- outcome [10]: inactive
- outcome (NCBI gene 100848466): inactive
- outcome [6]: inactive
- AC50 [7]: 15.3 µM (active)
- outcome [11]: inactive
- outcome [8]: inactive
- outcome [9]: inactive

Structure (SMILES): C=CCC1=C(C)[C@@H](OC(=O)[C@@H]2[C@@H](C=C(C)C)C2(C)C)CC1=O
- AC50 [1]: 25 µM (active)
- AC50 [4]: 37.7 µM (active)
- outcome [8]: inactive
- outcome [9]: inactive

Structure (SMILES): CCOC(=O)CC(SP(=S)(OC)OC)C(=O)OCC (stereo unspecified)
- AC50 [1]: 2.17 µM (active)
- AC50 [2]: 25 µM (active)
- AC50 [4]: 10.5 µM (active)
- outcome (NCBI gene 100848466): inactive
- AC50 [6]: 18.6 µM (active)
- outcome [11]: inactive
- outcome [8]: inactive
- outcome [9]: inactive

Structure (SMILES): COC(=O)c1ccccc1C(=O)OC
- outcome [1]: inactive
- outcome [5]: inactive
- outcome (NCBI gene 100848466): inactive
- outcome [6]: inactive
- outcome [12]: inactive
- outcome [8]: inactive
- outcome [13]: inactive
- outcome [9]: inactive

Structure (SMILES): C=CC1(C)OC(=O)N(c2cc(Cl)cc(Cl)c2)C1=O (stereo unspecified)
- outcome [1]: inactive
- AC50 [4]: 2.19 µM (active) and 1.01 µM (active) and 693 nM (active)
- outcome [4]: inactive
- outcome (NCBI gene 100848466): inactive
- outcome [14]: inactive
- outcome [7]: inactive
- outcome [11]: inactive
- outcome [8]: inactive
- outcome [9]: inactive

Structure (SMILES): COc1nc(C)nc(NC(=O)NS(=O)(=O)c2ccccc2CCC(F)(F)F)n1
- outcome [6]: inactive

Structure (SMILES): COP(N)(=O)SC (stereo unspecified)
- outcome [1]: inactive
- outcome [6]: inactive
- outcome [14]: inactive
- outcome [8]: inactive
- outcome [13]: inactive

Structure (SMILES): CO/C=C(/C(=O)OC)c1ccccc1Oc1cc(Oc2ccccc2C#N)ncn1
- outcome [15]: inactive
- AC50 [4]: 3.17 µM (active) [middle of 4 runs]
- AC50 [16]: 6.63 µM (active) and 15.4 µM (active)
- outcome [17]: inactive
- outcome (NCBI gene 100848466): inactive
- outcome [6]: inactive
- outcome [14]: inactive
- outcome [11]: inactive
- outcome [8]: inactive
- outcome [9]: inactive

Structure (SMILES): CC(C)Oc1cc(-n2nc(C(C)(C)C)oc2=O)c(Cl)cc1Cl
- outcome [8]: inactive
- outcome [9]: inactive

Structure (SMILES): CCCCNC(=O)n1c(NC(=O)OC)nc2ccccc21
- outcome [18]: inactive
- outcome [8]: inactive
- outcome [9]: inactive

Structure (SMILES): O=C(O)c1nc(Cl)ccc1Cl
- outcome [8]: inactive
- outcome [9]: inactive
